# In all, about 2,900 compounds were measured (“NF-kB SEAP reporter activity, fold change vs agonist alone”: median about 0.99, highest 2% from about 2.6 on). Only a selection was taken, and the highest values are over-represented in it overall.
# How the values were obtained:
# RAW-Dual [1] = experiment: NF-kB SEAP reporter activity, fold change vs agonist alone; cytotoxicity flag (confluency mask): not cytotoxic; higher = enhanced NF-kB activity
# Method in brief: (§1)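 Cytotoxic wells were those whose IncuCyte confluency was below 70% of agonist controls in both mask sets. The cells were RAW-Dual macrophages at 50,000 cells/well in DMEM on 384-well plates, dosed with 50 nL of library stock by pin tool, stimulated with a PRR agonist 1 h later, and kept at 37 °C, 5% CO2 for 20 hours. IRF and NF-κB reporter activity, as fold change over agonist-alone wells, came from supernatant read by QuantiLuc luminescence and QuantiBlue absorbance, respectively.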
# RAW-Dual [2] = experiment: NF-kB SEAP reporter activity, fold change vs agonist alone; higher = enhanced NF-kB activity
# Method in brief: as §1
# RAW-Dual [3] = experiment: NF-kB SEAP reporter activity, fold change vs agonist alone; cytotoxicity flag (confluency mask): cytotoxic (confluency <70% of control); higher = enhanced NF-kB activity
# Method in brief: as §1
# [4] = agonist: ODN 1826 (TLR9) 0.5 ug/mL
# [5] = agonist: Pam2CSK4 (TLR2/6) 0.1 ug/mL
# [6] = agonist: Pam3CSK4 (TLR2/1) 0.1 ug/mL
# [7] = library stock concentration (final ~1000-fold dilution): 10 mM, cytotoxicity flag (confluency mask): not cytotoxic, agonist: Imiquimod (TLR7) […]
# [8] = library stock concentration (final ~1000-fold dilution): 10 mM, cytotoxicity flag (confluency mask): not cytotoxic, agonist: MPLA (TLR4) […]
# [9] = library stock concentration (final ~1000-fold dilution): 10 mM water, cytotoxicity flag (confluency mask): not cytotoxic, agonist: MPLA (TLR4) […]
# [10] = library stock concentration (final ~1000-fold dilution): 10 mM, cytotoxicity flag (confluency mask): cytotoxic (confluency <70% of control), agonist: Imiquimod (TLR7) […]
# [11] = library stock concentration (final ~1000-fold dilution): 10 mM, cytotoxicity flag (confluency mask): cytotoxic (confluency <70% of control), agonist: MPLA (TLR4) […]
smiles,measurement,setting,value
Cc1c(-c2ccc(C(N)=O)c3[nH]c4cc(C(C)(C)O)ccc4c23)cccc1-n1cnc2ccccc2c1=O (library stock concentration (final ~1000-fold dilution): 10 mM),NF-kB SEAP reporter activity,RAW-Dual [1]; agonist: LPS (TLR4) 0.1 ug/mL,1.25
same,NF-kB SEAP reporter activity,RAW-Dual [1]; [4],1.1
same,NF-kB SEAP reporter activity,RAW-Dual [1]; [5],0.537
same,NF-kB SEAP reporter activity,RAW-Dual [1]; [6],0.833
Cc1c(-c2ccc(C(N)=O)c3[nH]c4cc(C(C)(C)O)ccc4c23)cccc1-n1cnc2ccccc2c1=O,NF-kB SEAP reporter activity,RAW-Dual [2]; [7],1.76
same,NF-kB SEAP reporter activity,RAW-Dual [2]; [8],1.37
CC(O)C1C(=O)N2C(C(=O)O)=C(SCCNC=N)CC12.O (stereo unspecified) (library stock concentration (final ~1000-fold dilution): 10 mM water),NF-kB SEAP reporter activity,RAW-Dual [1]; agonist: LPS (TLR4) 0.1 ug/mL,1.41
same,NF-kB SEAP reporter activity,RAW-Dual [1]; [4],1.16
same,NF-kB SEAP reporter activity,RAW-Dual [1]; [5],1.23
same,NF-kB SEAP reporter activity,RAW-Dual [1]; [6],1.07
CC(O)C1C(=O)N2C(C(=O)O)=C(SCCNC=N)CC12.O (stereo unspecified),NF-kB SEAP reporter activity,"RAW-Dual [2]; library stock concentration (final ~1000-fold dilution): 10 mM water, cytotoxicity flag (confluency mask): not cytotoxic, agonist: Imiquimod (TLR7) […]",0.896
same,NF-kB SEAP reporter activity,RAW-Dual [2]; [9],1.02
CCCn1c(NC(=O)c2cccc(C(N)=O)c2)nc2ccccc21 (library stock concentration (final ~1000-fold dilution): 10 mM),NF-kB SEAP reporter activity,RAW-Dual [1]; agonist: LPS (TLR4) 0.1 ug/mL,0.482
same,NF-kB SEAP reporter activity,RAW-Dual [1]; [4],0.333
same,NF-kB SEAP reporter activity,RAW-Dual [1]; [5],0.143
same,NF-kB SEAP reporter activity,RAW-Dual [1]; [6],0.205
CCCn1c(NC(=O)c2cccc(C(N)=O)c2)nc2ccccc21,NF-kB SEAP reporter activity,RAW-Dual [2]; [7],0.36
same,NF-kB SEAP reporter activity,RAW-Dual [2]; [8],0.54
COc1ccc(N2C(=O)/C(=C/c3ccc([N+](=O)[O-])s3)SC2=S)cc1,NF-kB SEAP reporter activity,RAW-Dual [2]; [10],1.65
same,NF-kB SEAP reporter activity,RAW-Dual [2]; [11],1.63
COc1ccc(N2C(=O)/C(=C/c3ccc([N+](=O)[O-])s3)SC2=S)cc1 (library stock concentration (final ~1000-fold dilution): 10 mM),NF-kB SEAP reporter activity,RAW-Dual [3]; agonist: LPS (TLR4) 0.1 ug/mL,0.439
same,NF-kB SEAP reporter activity,RAW-Dual [3]; [4],2.23
same,NF-kB SEAP reporter activity,RAW-Dual [3]; [5],0.267
same,NF-kB SEAP reporter activity,RAW-Dual [3]; [6],0.382
CC(NC(=O)/C(C#N)=C/c1cccc(Br)n1)c1ccccc1 (stereo unspecified),NF-kB SEAP reporter activity,RAW-Dual [2]; [10],0.268
same,NF-kB SEAP reporter activity,RAW-Dual [2]; [11],0.204
CC(NC(=O)/C(C#N)=C/c1cccc(Br)n1)c1ccccc1 (stereo unspecified) (library stock concentration (final ~1000-fold dilution): 10 mM),NF-kB SEAP reporter activity,RAW-Dual [3]; agonist: LPS (TLR4) 0.1 ug/mL,0.233
same,NF-kB SEAP reporter activity,RAW-Dual [3]; [4],0.186
same,NF-kB SEAP reporter activity,RAW-Dual [3]; [5],0.0992
same,NF-kB SEAP reporter activity,RAW-Dual [3]; [6],0.136
CCC1OC(=O)C(C)(F)C(=O)C(C)C(OC2OC(C)CC(N(C)C)C2O)C(C)(OC)CC(C)C(=O)C(C)C2N(CCCCn3cc(-c4cccc(N)c4)nn3)C(=O)OC12C (stereo unspecified) (library stock concentration (final ~1000-fold dilution): 10 mM),NF-kB SEAP reporter activity,RAW-Dual [1]; agonist: LPS (TLR4) 0.1 ug/mL,1.47
same,NF-kB SEAP reporter activity,RAW-Dual [1]; [4],0.196
same,NF-kB SEAP reporter activity,RAW-Dual [1]; [5],0.966
same,NF-kB SEAP reporter activity,RAW-Dual [1]; [6],0.98
CCC1OC(=O)C(C)(F)C(=O)C(C)C(OC2OC(C)CC(N(C)C)C2O)C(C)(OC)CC(C)C(=O)C(C)C2N(CCCCn3cc(-c4cccc(N)c4)nn3)C(=O)OC12C (stereo unspecified),NF-kB SEAP reporter activity,RAW-Dual [2]; [8],1.53
Nc1nc(-c2ccco2)c2cnn(Cc3ccccc3F)c2n1,NF-kB SEAP reporter activity,RAW-Dual [2]; [7],1.05
same,NF-kB SEAP reporter activity,RAW-Dual [2]; [8],1.22
Nc1nc(-c2ccco2)c2cnn(Cc3ccccc3F)c2n1 (library stock concentration (final ~1000-fold dilution): 10 mM),NF-kB SEAP reporter activity,RAW-Dual [1]; agonist: LPS (TLR4) 0.1 ug/mL,1.11
same,NF-kB SEAP reporter activity,RAW-Dual [1]; [4],1.1
same,NF-kB SEAP reporter activity,RAW-Dual [1]; [5],1.03
same,NF-kB SEAP reporter activity,RAW-Dual [1]; [6],1.08
NS(=O)(=O)c1ccc(NC(=S)N2CCN(C/C=C/c3ccccc3)CC2)cc1 (library stock concentration (final ~1000-fold dilution): 10 mM),NF-kB SEAP reporter activity,RAW-Dual [1]; agonist: LPS (TLR4) 0.1 ug/mL,1.42
same,NF-kB SEAP reporter activity,RAW-Dual [1]; [4],1.17
same,NF-kB SEAP reporter activity,RAW-Dual [1]; [5],0.787
same,NF-kB SEAP reporter activity,RAW-Dual [1]; [6],0.825
NS(=O)(=O)c1ccc(NC(=S)N2CCN(C/C=C/c3ccccc3)CC2)cc1,NF-kB SEAP reporter activity,RAW-Dual [2]; [7],1.02
same,NF-kB SEAP reporter activity,RAW-Dual [2]; [8],1.1
Cl.OCCNCc1ccc(OCc2ccc(F)cc2)c(OCc2ccc(F)cc2)c1,NF-kB SEAP reporter activity,RAW-Dual [2]; [10],1.41
same,NF-kB SEAP reporter activity,RAW-Dual [2]; [11],1.5
Cl.OCCNCc1ccc(OCc2ccc(F)cc2)c(OCc2ccc(F)cc2)c1 (library stock concentration (final ~1000-fold dilution): 10 mM),NF-kB SEAP reporter activity,RAW-Dual [3]; agonist: LPS (TLR4) 0.1 ug/mL,0.702
same,NF-kB SEAP reporter activity,RAW-Dual [3]; [4],0.629
same,NF-kB SEAP reporter activity,RAW-Dual [3]; [5],0.301
same,NF-kB SEAP reporter activity,RAW-Dual [3]; [6],0.354
Cl.N=C(N)NCCCCC(N)C(=O)O (stereo unspecified),NF-kB SEAP reporter activity,RAW-Dual [2]; [9],1.08
Cl.N=C(N)NCCCCC(N)C(=O)O (stereo unspecified) (library stock concentration (final ~1000-fold dilution): 10 mM water),NF-kB SEAP reporter activity,RAW-Dual [1]; agonist: LPS (TLR4) 0.1 ug/mL,1.17
same,NF-kB SEAP reporter activity,RAW-Dual [1]; [4],1.12
same,NF-kB SEAP reporter activity,RAW-Dual [1]; [5],1.21
same,NF-kB SEAP reporter activity,RAW-Dual [1]; [6],0.923
CCCCNc1ncc2c(-c3ccc(CN4CCN(C)CC4)cc3)cn(C3CCC(O)CC3)c2n1.Cl (stereo unspecified) (library stock concentration (final ~1000-fold dilution): 10 mM),NF-kB SEAP reporter activity,RAW-Dual [3]; agonist: LPS (TLR4) 0.1 ug/mL,0.236
same,NF-kB SEAP reporter activity,RAW-Dual [3]; [4],0.351
same,NF-kB SEAP reporter activity,RAW-Dual [3]; [5],0.128
same,NF-kB SEAP reporter activity,RAW-Dual [3]; [6],0.192
CCCCNc1ncc2c(-c3ccc(CN4CCN(C)CC4)cc3)cn(C3CCC(O)CC3)c2n1.Cl (stereo unspecified),NF-kB SEAP reporter activity,RAW-Dual [2]; [10],0.547
same,NF-kB SEAP reporter activity,RAW-Dual [2]; [11],0.322
CN(C)C(=O)Nc1cccc(-c2ccc(N(C)C)cc2)c1 (library stock concentration (final ~1000-fold dilution): 10 mM),NF-kB SEAP reporter activity,RAW-Dual [1]; agonist: LPS (TLR4) 0.1 ug/mL,1.52
same,NF-kB SEAP reporter activity,RAW-Dual [1]; [4],1.08
same,NF-kB SEAP reporter activity,RAW-Dual [1]; [5],0.914
same,NF-kB SEAP reporter activity,RAW-Dual [1]; [6],1.01
CN(C)C(=O)Nc1cccc(-c2ccc(N(C)C)cc2)c1,NF-kB SEAP reporter activity,RAW-Dual [2]; [7],0.998
same,NF-kB SEAP reporter activity,RAW-Dual [2]; [8],0.985
CCn1cc(-c2ccnc3[nH]c(-c4cccc(CN(C)C)c4)cc23)c(-c2ccc(NC(=O)N(C)C)cc2)n1 (library stock concentration (final ~1000-fold dilution): 10 mM),NF-kB SEAP reporter activity,RAW-Dual [1]; agonist: LPS (TLR4) 0.1 ug/mL,6.43
same,NF-kB SEAP reporter activity,RAW-Dual [1]; [4],0.432
same,NF-kB SEAP reporter activity,RAW-Dual [1]; [5],1.83
same,NF-kB SEAP reporter activity,RAW-Dual [1]; [6],3.76
CCn1cc(-c2ccnc3[nH]c(-c4cccc(CN(C)C)c4)cc23)c(-c2ccc(NC(=O)N(C)C)cc2)n1,NF-kB SEAP reporter activity,RAW-Dual [2]; [7],3.13
same,NF-kB SEAP reporter activity,RAW-Dual [2]; [8],2.67

# Reference: the supplement of paper PMC10037445
